Data on seven compounds can be found in PubChem BioAssay AID588333 (National Center for Advancing Translational Sciences (NCATS), 2011).

Activity calls are given as the source filed them.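 Rule for the calls: active = compounds that kill cultured T. brucei parasites with a half-maximal potency under 200 micromolar; inactive = compounds with no measurable potency.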

A short description of this assay: Confirmatory Assay to Find Inhibitors of T. brucei phosphofructokinase: T. brucei in vitro Parasite Assay. Conditions: T. brucei brucei culture viability, Alamar Blue, 72 h. An excerpt: Various species of the protozoan family Trypanosomatidae are responsible for a range of serious human diseases in tropical and subtropical areas of the world. […] Many of the disorders caused by trypanosomatids are fatal if left untreated, but most currently used drugs are inefficient and toxic. […] Oxidative metabolism involving the mitochondrial tricarboxylic acid cycle and oxidative phosphorylation are repressed in these parasites, and recent RNA interference (RNAi) experiments have shown that even partial depletion of certain individual glycolytic enzymes can lead to the death of cultured parasites. One such glycolytic enzyme, phosphofructokinase (PFK), catalyzes the formation of fructose-1,6-bisphosphate (F1,6BP) and ADP from fructose-6-phosphate (F6P) and ATP, and in many metabolic circumstances makes an important contribution to the control of flux through the glycolytic pathway. As a specific glycolytic target, PFK is particularly attractive as it catalyzes the first irreversible step in glycolysis, and structural and kinetic studies have shown very substantial and essential differences from corresponding host enzymes, allowing for the discovery of parasite-selective inhibitors. Selected active compounds were additionally tested in a well-validated in vitro parasite assay to determine the relative potencies of lead compounds against live T. brucei cultures. H Chemical Genomics Center [NCGC] NIH Molecular Libraries Probe Centers Network [MLPCN] MLPCN Grant: MH092153-01 Assay Submitter (PI): Malcom Walkinshaw, University of Edinburgh
Dilutions of T. brucei brucei were incubated in modified Iscove's cell culture medium (supplemented with 10% FBS, 0.05 mM bathocuproine sulfonate, 1.5 mM L-cysteine, 1 mM hypoxanthine, 0.2 mM 2-mercaptoethanol, 1 mM sodium pyruvate and 0.16 mM thymidine) with titrations of compound for 72 hours. The cell density is adapted so that after 72 hours of incubation, the cells are at the end of the logarithmic growth phase (~5x104 tryps/mL). General morphology and motility were recorded after incubation, and Alamar Blue dye was added as a fluorescent marker of viability (ex530/em590) and read on a fluorescent plate reader following 4 hrs of incubation at 37 degrees C. The results of this assay were used to prioritize medicinal chemistry efforts in conjunction with the human cell toxicity assay to give a measure of relative parasite/host toxicity ratio.
Background: Resazurin is reduced to fluorescent resorufin, in cell work by metabolically active cells.
Take `O=C(Cc1ccc(Cl)c(Cl)c1)Nc1ccc(S(=O)(=O)Nc2ccon2)cc1`: the Potency was 16.3 µM (active).

Regarding `Cc1cc(NS(=O)(=O)c2ccc(NC(=O)Cc3ccc(Cl)c(Cl)c3)cc2)no1`, the Potency is 26.8 µM (active).

As to `O=C(Cc1ccc(Cl)c(Cl)c1)Nc1ccc(S(=O)(=O)Nc2ccc(C(=O)O)cc2)cc1`, the outcome was inactive.

Regarding `Cc1cc(NS(=O)(=O)c2ccc(NC(=O)Cc3ccc(Cl)c(F)c3)cc2)no1`, the Potency was 38.9 µM (active).

As for `Cc1cc(NS(=O)(=O)c2ccc(NC(=O)Cc3ccc(Cl)c(Cl)c3)cc2)on1`, the Potency is 157 µM (active).

As to `O=C(Cc1ccc(Cl)c(Cl)c1)Nc1ccc(S(=O)(=O)Nc2cccc(C(=O)O)c2)cc1`, the Potency is 105 µM (active).

Consider `COc1ccc(CC(=O)Nc2ccc(S(=O)(=O)Nc3cc(C)on3)cc2)cc1OC`, for which the call was inactive.
